Results published in publication PMC4336329 (PLoS ONE, 2015).
In all, about 310,000 compounds went through this assay and about 14,000 (4.5%) showed an effect of 50% or more. The effect is printed as a negative number. This is one part of a sample in which strong results are shown more often than they occur.

Biological target: human ether-à-go-go-related gene (hERG) potassium channel (human, UniProt Q12809)
Assay: primary screen, population patch clamp on CHO cells stably expressing hERG; higher = less effect of the substance
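Further: peak tail current of the secondary pulse compared with the same well before compound.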

Chain of human ether-à-go-go-related gene (hERG) potassium channel (Q12809 whole entry, looked up): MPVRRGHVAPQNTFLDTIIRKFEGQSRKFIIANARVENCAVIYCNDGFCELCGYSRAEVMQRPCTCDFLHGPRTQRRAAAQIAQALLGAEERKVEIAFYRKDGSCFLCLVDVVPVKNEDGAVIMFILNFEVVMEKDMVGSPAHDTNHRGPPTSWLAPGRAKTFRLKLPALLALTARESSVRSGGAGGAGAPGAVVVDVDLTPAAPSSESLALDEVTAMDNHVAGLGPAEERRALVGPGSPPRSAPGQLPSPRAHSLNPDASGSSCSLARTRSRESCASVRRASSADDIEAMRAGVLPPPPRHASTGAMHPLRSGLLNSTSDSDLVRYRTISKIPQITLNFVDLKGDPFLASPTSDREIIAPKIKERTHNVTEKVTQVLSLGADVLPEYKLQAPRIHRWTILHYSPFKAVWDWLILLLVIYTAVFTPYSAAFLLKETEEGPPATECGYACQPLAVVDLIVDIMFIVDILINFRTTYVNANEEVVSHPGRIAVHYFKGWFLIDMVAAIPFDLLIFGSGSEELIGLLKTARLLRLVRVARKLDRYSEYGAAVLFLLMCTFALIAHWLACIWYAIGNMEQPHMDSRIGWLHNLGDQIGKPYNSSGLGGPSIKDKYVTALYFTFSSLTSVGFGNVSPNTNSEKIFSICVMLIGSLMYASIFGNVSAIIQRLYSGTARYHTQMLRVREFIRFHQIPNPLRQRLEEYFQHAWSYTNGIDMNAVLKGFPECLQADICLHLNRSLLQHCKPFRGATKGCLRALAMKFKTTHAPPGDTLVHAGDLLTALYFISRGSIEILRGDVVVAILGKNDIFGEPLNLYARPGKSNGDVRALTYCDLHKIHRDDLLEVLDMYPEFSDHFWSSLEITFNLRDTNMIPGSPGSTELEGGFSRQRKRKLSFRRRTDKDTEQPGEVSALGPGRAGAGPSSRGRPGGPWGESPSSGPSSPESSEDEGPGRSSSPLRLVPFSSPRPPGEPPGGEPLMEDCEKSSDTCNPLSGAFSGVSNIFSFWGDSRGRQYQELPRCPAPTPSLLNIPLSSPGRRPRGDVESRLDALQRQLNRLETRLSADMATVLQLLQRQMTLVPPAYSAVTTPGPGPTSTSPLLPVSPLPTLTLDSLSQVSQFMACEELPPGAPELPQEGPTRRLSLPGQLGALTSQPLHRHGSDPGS

Compound | hERG current change (%, negative = inhibition) at 10uM [%]
CCN(CC)CCN(CC(=O)N(C1CCCCC1)C1CCCCC1)C(=O)c1cccnc1.Cl.O | -71.9
O=C(C1CCCN(Cc2ccccc2)C1)N1CCCCC1.O=C(O)C(=O)O (stereo not shown) | 11.3
Cc1nc2ccccc2c(=O)n1-c1ccc(NS(=O)(=O)c2cc(F)ccc2F)cc1 | -11.7
O=C(CC(c1ccccc1)c1cc(Cl)ccc1O)N1CCCC1 (stereo not shown) | -17.5
CCc1ccc(NC(=O)Nc2cc(C(=O)O)ccc2N2CC3CC(C2)c2cccc(=O)n2C3)cc1 (stereo not shown) | 20.4
c1ccc(Cn2c3ccccc3c3nnc(SCCN4CCCCC4)nc32)cc1 | -67.7
O=C(Cn1cnc2sc(-c3ccccc3)cc2c1=O)NCc1ccco1 | -3.75
CCCCCn1c(CN2CCCCC2C)nc2c1c(=O)n(C)c(=O)n2C (stereo not shown) | -44.7
O=C(NCCN1C(=O)S/C(=C\c2ccc(OC(F)F)cc2)C1=O)[C@@H]1CCCN1C(=O)c1cccs1 | -63.5
CCCCOc1ccc(Nc2cc(Cl)ccc2C(=O)O)cn1 | 23.5
O=c1[nH]c2ccc(Cl)cc2c(-c2ccccc2)c1CN1CCOCC1 | -14.7
COc1ccc(CCNC(=O)c2ccc3nc(-c4ccco4)c(-c4ccco4)nc3c2)cc1OC | -0.346
CCOC(=O)N1CCN(C(=O)c2cccc(F)c2)CC1 | -17.9
O=C(NCc1ccc(Cl)cc1)C1CCN(S(=O)(=O)c2ccccc2)CC1 | 13
CNC(=S)N(CCc1c(C)[nH]c2ccc(OC)cc12)Cc1cccnc1 | 9.25
Cc1ccc(C2CC(c3cccs3)=NN2C(=O)CSc2nc(=O)n3ccc(C)cc3n2)cc1 (stereo not shown) | -46.3
CCC(C)CCN1C(Nc2ccccc2)=NC[C@@H]1CC(C)C (stereo partly shown) | -41.1
CCCCCc1cc(=O)oc2c(C(CCN3CCN(c4ccccc4)CC3)c3ccc(N(C)C)cc3)c(OC)cc(OC)c12 (stereo not shown) | 5.51
CCOC(=O)N1CCN(c2ccc(O)cc2)CC1 | 15.6
COc1ccccc1OCC(O)COC(N)=O (stereo not shown) | 10.3

Compound | hERG current change (%, negative = inhibition) at 10uM [%]
N#C/C(=C\c1ccc(-c2cccc([N+](=O)[O-])c2)o1)C(=O)NCCN1CCOCC1 | -47.2
CCOC(=O)C1=NNC(C(=O)c2ccc(OC)cc2)C1c1ccccc1 (stereo not shown) | -9.43
O=C(c1cc(F)ccc1F)C1CCCN(C(=O)CSc2ccccn2)C1 (stereo not shown) | -31.9
CSc1ncc(OCc2ccccc2)c(=O)[nH]1 | 8.39
Cc1ccc(NC(=O)c2cccc(S(=O)(=O)N(C)c3ccccc3)c2)cc1S(=O)(=O)N1CCOCC1 | 9.04
Cc1ccc2nc(N(CCCN(C)C)C(=O)c3ccco3)sc2c1.Cl | -65.4
CCOc1ccc(CN2CCCC(CO)(Cc3ccccc3F)C2)cc1 (stereo not shown) | -64.8
Cc1cccn2c(=O)c3cc(C(=O)NC4CCCCC4C)n(C)c3nc12 (stereo not shown) | 13.7
Cc1cccc(-n2c(C)cc(/C=N\NC(=O)c3ccco3)c2C)c1 | -12.8
COc1ccc(Cn2nnnc2C(c2cc3ccc(OC)cc3[nH]c2=O)N2CCCCCC2)cc1 (stereo not shown) | -13.6
CN(C)CCn1c(C(=O)Nc2ccccc2)cc2ccccc21.Cl | -58.9
COP(=O)(OC)/C(C=O)=N/Nc1ccc([N+](=O)[O-])cc1 | -36.3
COC(=O)c1c(NC(=O)c2ccco2)sc2c1CCN(C(C)=O)C2 | -2.22
CC(C)(C)c1ccc(/C=C/C(=O)NC2=NCCS2)cc1 | 10.5
COc1cc(-c2nnc(COC(=O)c3ccc(C)o3)o2)cc(OC)c1OC | 7.46
CCCc1nc(N)nc2c1C(=O)CC(C)(C)C2 | -4.47
Cc1ccc(Cn2c(SCC(C)C)nc3c2c(=O)n(C)c(=O)n3C)cc1 | 4.03
C=CCn1c(SCC(=O)Nc2ccc(C(=O)OCC)cc2)nnc1-c1cccs1 | 16.7
COc1ccc(NS(=O)(=O)c2cccc(C(=O)NCCCN3CCOCC3)c2)cc1 | 5.96
CCn1c(SC(C)C(=O)NCC2CCCO2)nc2scc(-c3ccccc3)c2c1=O (stereo not shown) | -28.7

Compound | hERG current change (%, negative = inhibition) at 10uM [%]
Cc1cccc(N2N=C(C(=O)Nc3ccc(Cl)c(S(=O)(=O)N4CCOCC4)c3)CCC2=O)c1 | -52.4
Cn1ccnc1SCC(=O)N(C1CCCCC1)C1CCCCC1 | 3.29
CSCCC(NS(=O)(=O)c1ccccc1)C(=O)OCc1nc2ccsc2c(=O)[nH]1 (stereo not shown) | 2.87
Cn1c(SCC2CCCO2)nnc1-c1cccc([N+](=O)[O-])c1 (stereo not shown) | 8.76
CN1C[C@@H]2C(c3ccccc3)C3(c4ccccc4)CC2(C3)[C@H]1c1ccccc1 (stereo partly shown) | -25.7
CCOC(=O)Cc1c(C)nc2c(-c3ccccc3)c[nH]n2c1=O | 2.48
COc1cc(NC(=O)CN2C(=O)NC3(CCOc4ccccc43)C2=O)cc(OC)c1 (stereo not shown) | -3.2
O=C(c1ccco1)N1CCN(c2ncnc3c2oc2ccccc23)CC1 | -55.4
COc1cccc(NC(=O)C(c2ccccc2)N2CCN(CC(=O)N3CCOCC3)CC2)c1 (stereo not shown) | -36.8
CN(C(=O)COC(=O)C12CC3CC(CC(Cl)(C3)C1)C2)C1(C#N)CCCCC1 | -53.5
Cc1cc(C)c(S(=O)(=O)Nc2ccc(OCC(=O)O)cc2)c(C)c1 | 6.93
C[C@]1(C(=O)NCCCNc2ncc(C(F)(F)F)cc2Cl)C=C[C@@H](Cc2ccccc2)N1C(=O)c1ccccc1 | 7.01
COc1ccc(C(=O)C2CCCN(C(=O)c3ccoc3C)C2)cc1F (stereo not shown) | -6.04
O=C(Nc1ccc2c(c1)CCC2)c1ccccc1Br | -12.9
O=C(CSc1ccccc1Cl)N1CCC(c2nc3ccccc3s2)CC1 | -7.4
COc1ccc(OC)c(CN2CCCC(C(=O)c3ccccc3SC)C2)c1 (stereo not shown) | -75.9
Cc1ccccc1C(=O)N1CCN(c2ncnc3c2cnn3-c2ccccc2)CC1 | -9.76
COc1ccc(-n2c(C)n[nH]c2=O)cc1OC | 10.7
